In PubChem BioAssay (NCATS):
Results filed as inconclusive are left out. Entries that show only a call come without a potency. Values without a mark were called inactive. Active and inactive are the calls of the source. Calls follow the shape of the dose curve; as a rule, active = well fitted inhibition curve with a large enough effect; inconclusive = small, poorly fitted or top-dose-only effect; inactive = flat fitted curve, though single readings scatter.

What was measured:
CRL-7250 = normal cell line; experiment: Cytotoxic Profiling of Annotated Libraries Using Quantitative High-Throughput Screening (AID 1296008); conditions: Five cell lines viability, CellTiter-Glo ATP luminescence, 48-72 h; max response: active compounds read low
Outline: (§1)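 Cytotoxicity was measured as CellTiter-Glo ATP luminescence, read after 10 min at room temperature. Compound treatment of the cells lasted 48 or 72 hr at 37 degrees Celsius in a qHTS format.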

HEK293 = experiment: as above; conditions: Five cell lines viability, CellTiter-Glo ATP luminescence, 48-72 h; max response: active compounds read low
Outline: as §1

HaCat [1] = experiment: as above; conditions: Five cell lines viability, CellTiter-Glo ATP luminescence, 48-72 h; max response: active compounds read low
Outline: as §1

NIH3T3 = experiment: as above; conditions: Five cell lines viability, CellTiter-Glo ATP luminescence, 48-72 h; max response: active compounds read low
Outline: as §1

HACAT [2] = experiment: qHTS assay to identify novel small-molecules to repurpose for Merkel cell carcinoma treatment (AID 1296009); conditions: MCC and control cell lines, CellTiter-Glo viability, 72 h; at 44.8 µM (top of the series) unless noted
Outline: (§2)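 Cell viability, measured as CellTiter-Glo luminescence, was normalized between DMSO and no-cell wells. The cells had been exposed to 8- or 11-point compound dilutions for 72 hr at 37 degree celsius.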

MCC-13 = experiment: as above; conditions: MCC and control cell lines, CellTiter-Glo viability, 72 h; series mostly up to 46 µM
Outline: as §2

MCC-26 = experiment: as above; conditions: MCC and control cell lines, CellTiter-Glo viability, 72 h; series mostly up to 46 µM
Outline: as §2

MKL-1 = experiment: as above; conditions: MCC and control cell lines, CellTiter-Glo viability, 72 h; series mostly up to 46 µM
Outline: as §2

MKL-2 = experiment: as above; conditions: MCC and control cell lines, CellTiter-Glo viability, 72 h; series mostly up to 46 µM
Outline: as §2

HEK293T = experiment: as above; conditions: MCC and control cell lines, CellTiter-Glo viability, 72 h; at 44.8 µM (top of the series) unless noted
Outline: as §2
Also: nearly all actives have a fitted effect of over 60% in size.
Potency is read from the fitted curve at half-maximal effect.

| Compound | max response (CRL-7250) | max response (HEK293) | outcome (HaCat [1]) | max response (NIH3T3) | outcome (HACAT [2]) | Potency (MCC-13) | Potency (MCC-26) | Potency (MKL-1) | Potency (MKL-2) | outcome (CRL-7250) | outcome (NIH3T3) | outcome (HEK293) | max response (HaCat [1]) | outcome (HEK293T) | Potency (CRL-7250) | Potency (HEK293) |
| --- | --- | --- | --- | --- | --- | --- | --- | --- | --- | --- | --- | --- | --- | --- | --- | --- |
| COCCOCC(OC)OC | -5.92% | -49.7% | inactive | 1.4% | inactive | inactive | inactive | inactive | inactive | – | – | – | – | – | – | – |
| CC(=O)N(c1onc(C)c1C)S(=O)(=O)c1ccc(N)cc1 | -16.4% | 4.9% | inactive | -5.11% | inactive | inactive | inactive | inactive | inactive | – | – | – | – | – | – | – |
| CC(C)OP(=O)(CP(=O)(OC(C)C)OC(C)C)OC(C)C | -7.87% | -0.755% | inactive | -2.18% | inactive | inactive | inactive | inactive | inactive | – | – | – | – | – | – | – |
| CCN(CC)CC(=O)OCC(=O)[C@@]1(O)CC[C@H]2[C@@H]3CCC4=CC(=O)CC[C@]4(C)[C@H]3[C@@H](O)C[C@@]21C | – | 0.946% | inactive | – | inactive | inactive | inactive | inactive | inactive | inactive | inactive | – | – | – | – | – |
| N#CC1(c2ccc(F)cc2)CCC(=O)CC1 | -2.26% | -11.6% | inactive | – | inactive | inactive | inactive | inactive | inactive | – | inactive | – | – | – | – | – |
| CCCCC(CC)CNC(=O)CC(C)OC(=O)CCC(=O)O (configuration not stated) | -4.08% | 1.54% | inactive | -1.58% | inactive | inactive | inactive | inactive | inactive | – | – | – | – | – | – | – |
| COC(=O)c1cc(Cl)c(NC(C)=O)cc1OC | 2.72% | -2.05% | inactive | – | inactive | inactive | inactive | inactive | inactive | – | inactive | – | – | – | – | – |
| O=C1CC2(CCCC2)CC(=O)N1 | -7.34% | 4.63% | inactive | – | inactive | inactive | inactive | inactive | inactive | – | inactive | – | – | – | – | – |
| CN(C)CCN(Cc1ccsc1)c1ccccn1 | -0.513% | -3.25% | inactive | – | inactive | inactive | inactive | inactive | inactive | – | inactive | – | – | – | – | – |
| CO/N=C(\C(=O)O)c1csc(NC(=O)CCl)n1 | – | -4.55% | inactive | – | inactive | inactive | inactive | inactive | inactive | inactive | inactive | – | – | – | – | – |
| Cc1cccc(C)c1NC(=O)c1ccc(N)cc1 | -0.144% | -2.32% | inactive | – | inactive | inactive | inactive | inactive | inactive | – | inactive | – | – | – | – | – |
| O=C(O)c1ccc(OCCN2CCCCC2)cc1 | 4.52% | -3.98% | inactive | 1.34% | inactive | inactive | inactive | inactive | inactive | – | – | – | – | – | – | – |
| Cc1oc(=O)oc1COC(=O)[C@@H]1N2C(=O)[C@@H](NC(=O)[C@H](N)c3ccccc3)[C@H]2SC1(C)C | -5.05% | -0.753% | inactive | -3.48% | inactive | inactive | inactive | inactive | inactive | – | – | – | – | – | – | – |
| CN1CCN(N)CC1 | -18.2% | – | – | – | – | inactive | inactive | inactive | inactive | – | inactive | inactive | 1.4% | inactive | – | – |
| CCOc1ccccc1OCC1CNCCO1 (configuration not stated) | -6.41% | – | – | – | – | inactive | inactive | inactive | inactive | – | inactive | inactive | 0.667% | inactive | – | – |
| Nc1ccc(C(=O)N2CC3CC(CN(Cc4ccccc4)C3)C2)cc1 | -9.41% | – | – | – | – | inactive | – | inactive | inactive | – | inactive | inactive | 3.27% | inactive | – | – |
| O=C(O)C(=O)Nc1cccc(-c2nn[nH]n2)c1 | -0.0138% | – | – | – | – | inactive | inactive | inactive | inactive | – | inactive | inactive | -5.35% | inactive | – | – |
| Cc1nc2n(c(=O)c1CCN1CCC(C(=O)c3ccc(F)cc3)CC1)CCS2 | – | – | – | -4.75% | – | inactive | inactive | inactive | – | – | – | – | 1.44% | – | 9.44 µM (active) | 8.41 µM (active) |
| Nc1cc(C(F)(F)F)ccc1S | -0.153% | -4.91% | inactive | – | inactive | – | – | – | 11.9 µM (active) | – | inactive | – | – | – | – | – |
| Cc1[nH]cnc1-c1ccc(Cl)cc1 | – | – | – | – | – | inactive | inactive | inactive | inactive | inactive | inactive | inactive | -6.75% | inactive | – | – |
| COc1ccccc1N1CCN(CC(O)COc2cc(OC)c(OC)c(OC)c2)CC1 (configuration not stated) | – | 2.4% | inactive | -5.07% | inactive | inactive | inactive | inactive | inactive | inactive | – | – | – | – | – | – |
| CCS(=O)(=O)c1ccc(OC)c(C(=O)OC)c1 | 0.361% | – | – | – | – | inactive | inactive | inactive | inactive | – | inactive | inactive | 4.82% | inactive | – | – |
